In PubChem BioAssay (NCATS) one finds activity change, negative = inhibition and Potency data, which are given here for nine compounds.

Test [1] is described as follows: AP1 Signaling Pathway (AID 357).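 Note: ME-180 reporter cells stimulated with EGF at its EC50 level; % is set by controls: 0 for no effect and ±100 for the full control effect.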 The following applies: ME-180 (cervical carcinoma) AP-1-bla reporter, EGF-induced, beta-lactamase ratio, 5 h; at 7.69 µM (top of the series) unless noted. In a few lines: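 Beta-lactamase reporter under AP-1 response element, ME-180 background. Stimulus: EC50 EGF. Compound exposure 5 h, 37 °C. Detection: CCF4, 2.5 h RT, 460/530 nm. Values: AC50 from titration.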

Test [2] deals with Cytochrome P450 1A2 (Homo sapiens) (UniProt P05177). Put plainly: p450-cyp1a2 (AID 410; calls by dose curve; note: potency is the fitted concentration of half-maximal effect;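 for activity change, negative = inhibition: -100% = full effect of reference inhibitor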). In a few lines:
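20nM CYP1A2, 100uM Luciferin-ME (=Km), 100mM KPO4; cpd 10 min RT; +NADPH regen, 60 min RT; stop/detect 20 min; luminescence. Normalized to furafylline 57 uM = full inhibition.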

The nature of test [3]: NFAT Signaling Pathway (AID 444).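 Note: carbachol stimulus at about its EC50 of 1 µM final; % is set by controls: 0 for no effect and ±100 for the full control effect.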 The conditions noted are these: Jurkat NFAT-bla M1, carbachol, beta-lactamase ratio, 5 h; at 7.69 µM (top of the series) unless noted. In a few lines: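 Jurkat cells with NFAT-driven β-lactamase reporter and co-expressed M1 receptor, stimulated with carbachol (final 1 uM, ~EC50), compound titration, 5 h at 37 °C. CCF4 loaded 1 h at RT; 460/530 nm ratio gave %activity and AC50.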

Test [4] deals with Glucocorticoid receptor (Homo sapiens) (UniProt P04150). Put plainly: GR-GFP Redistribution (AID 450;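 active = compounds whose dose series gives a full or clear partial fitted curve of increased nuclear translocation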; note: potency is the fitted concentration of half-maximal effect). The conditions noted are these: U2OS GR-GFP nuclear translocation, laser cytometry, 2 h.
Chain of Glucocorticoid receptor (Homo sapiens) (P04150 whole entry, looked up): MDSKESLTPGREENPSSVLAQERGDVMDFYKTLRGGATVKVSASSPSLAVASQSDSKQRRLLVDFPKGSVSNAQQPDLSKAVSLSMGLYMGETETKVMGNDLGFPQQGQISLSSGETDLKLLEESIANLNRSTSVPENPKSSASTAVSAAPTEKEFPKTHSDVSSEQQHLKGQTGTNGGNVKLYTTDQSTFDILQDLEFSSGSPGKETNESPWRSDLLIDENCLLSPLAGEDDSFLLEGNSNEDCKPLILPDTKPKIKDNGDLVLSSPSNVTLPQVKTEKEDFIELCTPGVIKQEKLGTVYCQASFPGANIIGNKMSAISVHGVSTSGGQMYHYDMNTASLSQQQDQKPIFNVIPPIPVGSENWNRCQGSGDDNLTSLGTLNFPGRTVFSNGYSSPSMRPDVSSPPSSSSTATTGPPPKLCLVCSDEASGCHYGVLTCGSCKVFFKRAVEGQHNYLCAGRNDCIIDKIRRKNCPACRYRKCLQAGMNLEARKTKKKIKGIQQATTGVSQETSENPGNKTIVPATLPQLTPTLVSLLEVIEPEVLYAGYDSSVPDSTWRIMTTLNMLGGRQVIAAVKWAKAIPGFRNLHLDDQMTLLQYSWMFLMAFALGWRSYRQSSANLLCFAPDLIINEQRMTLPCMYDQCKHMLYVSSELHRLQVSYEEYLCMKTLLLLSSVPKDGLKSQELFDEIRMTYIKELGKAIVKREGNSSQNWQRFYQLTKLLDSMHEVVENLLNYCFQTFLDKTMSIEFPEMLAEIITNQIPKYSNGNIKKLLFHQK
The target is the same in test [5]. Put plainly: GR-EFC Redistribution (AID 451; calls by dose curve; note: potency is the fitted concentration of half-maximal effect). The following applies: CHO-K1 GR-EFC translocation, beta-gal luminescence, 2 h. In a few lines:
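CHO-K1 cells expressing nuclear EA and GR-ED fragments of b-gal; compounds titrated up to 46 uM final, 2 h at 37 C. GR nuclear translocation read as complemented b-gal luminescence after 1 h RT detection.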

Test [6] concerns the target Mitogen-activated protein kinase 10 (Mus musculus) (UniProt Q61831). The experiment in a line: JNK3 AlphaScreen Assay (AID 530).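 Note: kinase came from lysate of stimulated human HepG2 cells; signal reports phosphorylation of biotinylated GST-cJun 1-79 at Ser73 with 10 µM ATP; % is set by controls: 0 for no effect and ±100 for the full control effect.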 In a few lines: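 HepG2 lysate (IL-1b/TNFa pre-activated) + biotin-GST-cJun 1-79 + anti-pSer73 cJun; cpd titration, 15 min RT; ATP 10 uM start; Tris pH 7.6, MgCl2, DTT, vanadate; beads in EDTA buffer; AlphaScreen.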
Background: Bead proximity is the source of the signal in Alpha formats.

Test [7] deals with 3',5'-cyclic-AMP phosphodiesterase 4B (Homo sapiens) (UniProt Q07343). The experiment in a line: qHTS Assay for Inhibitors of PDE-IV (AID 607; active = well fitted activation curve with a large enough effect in the main read-out, with a control signal flat, not every such curve was filed as active; note: % of control where 0% means no effect). In a few lines:
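Cell-based read-out of cAMP via a modified cyclic nucleotide-gated channel and membrane potential dye (535/590 nm) in HEK293 cells expressing PDE4 endogenously. Compounds tested up to 22.9 uM final; 100 uM RO 20-1724 reference.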
For orientation: In qHTS, concentration-response curves come from the screen itself.

A number with no mark means an inactive call. Results filed as inconclusive are left out. Calls of active or inactive are those of the source. Unless noted, calls come from the whole dose curve; as a rule, active = well fitted curve in either direction with a large enough effect (not every such curve was filed as active); inconclusive = small, poorly fitted or top-dose-only effect, or another doubt; inactive = flat fitted curve, though single readings scatter. Bounds are passed on as bounds.

Chain of 3',5'-cyclic-AMP phosphodiesterase 4B (Homo sapiens) (Q07343 whole entry, looked up): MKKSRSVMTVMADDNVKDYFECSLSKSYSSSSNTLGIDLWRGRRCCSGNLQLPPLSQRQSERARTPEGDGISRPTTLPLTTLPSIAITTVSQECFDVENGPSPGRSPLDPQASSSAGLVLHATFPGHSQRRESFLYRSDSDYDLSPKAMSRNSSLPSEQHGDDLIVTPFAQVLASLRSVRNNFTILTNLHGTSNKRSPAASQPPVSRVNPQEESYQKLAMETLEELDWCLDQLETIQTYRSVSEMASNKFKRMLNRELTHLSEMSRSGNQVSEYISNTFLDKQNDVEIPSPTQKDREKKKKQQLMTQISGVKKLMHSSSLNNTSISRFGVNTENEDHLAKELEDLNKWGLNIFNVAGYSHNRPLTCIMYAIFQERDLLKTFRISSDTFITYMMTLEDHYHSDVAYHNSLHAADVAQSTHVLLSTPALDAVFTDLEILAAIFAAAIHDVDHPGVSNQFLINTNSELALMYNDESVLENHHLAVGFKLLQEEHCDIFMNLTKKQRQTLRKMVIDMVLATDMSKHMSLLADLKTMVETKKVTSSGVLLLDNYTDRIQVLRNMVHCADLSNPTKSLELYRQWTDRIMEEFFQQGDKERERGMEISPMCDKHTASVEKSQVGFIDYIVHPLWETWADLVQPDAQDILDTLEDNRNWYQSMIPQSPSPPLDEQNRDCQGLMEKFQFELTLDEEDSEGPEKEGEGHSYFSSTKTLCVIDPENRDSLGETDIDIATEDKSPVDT
Chain of Cytochrome P450 1A2 (Homo sapiens) (P05177 whole entry, looked up): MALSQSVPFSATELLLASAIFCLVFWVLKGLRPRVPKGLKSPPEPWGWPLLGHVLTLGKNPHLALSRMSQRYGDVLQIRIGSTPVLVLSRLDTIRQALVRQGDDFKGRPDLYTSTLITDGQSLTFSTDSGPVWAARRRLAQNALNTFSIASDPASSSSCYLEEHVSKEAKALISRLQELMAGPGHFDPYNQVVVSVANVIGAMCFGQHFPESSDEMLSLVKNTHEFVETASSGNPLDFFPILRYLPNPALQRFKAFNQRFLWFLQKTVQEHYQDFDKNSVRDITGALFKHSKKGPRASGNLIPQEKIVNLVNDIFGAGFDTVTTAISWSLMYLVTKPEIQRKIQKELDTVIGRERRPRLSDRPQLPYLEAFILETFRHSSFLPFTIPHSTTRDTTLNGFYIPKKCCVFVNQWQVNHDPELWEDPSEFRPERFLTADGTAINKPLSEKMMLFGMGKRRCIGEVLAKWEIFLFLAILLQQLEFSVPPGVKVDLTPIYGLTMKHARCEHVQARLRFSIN

Regarding `Cc1ccc(SCN2CCCCC2)cc1` (tested in a mixture with another compound), the activity change, negative = inhibition in test [1] is -5.94%; in test [3] it was 16.7%. Further, the Potency is 3.98 µM (active) in test [2], > 46 µM in test [4] and > 9.22 µM in test [5]. The Potency entry in test [6] and in test [7] was “inactive” throughout.

Regarding `CCc1cccc2c3c([nH]c12)[C@](CC)(CC(=O)O)OCC3`, the activity change, negative = inhibition is 6.07% [at 38 µM] in test [1] and -5.71% [at 38 µM] in test [3]. Further, the Potency result in test [2], in test [6] and in test [7] was “inactive” each time.

As for `O=C1C(=O)c2ccccc2C(O)=C1C(C1=C(O)c2ccccc2C(=O)C1=O)c1ccc(Cl)cc1`, the figures for the activity change, negative = inhibition in test [1] and in test [3] were -18% and -12.1%, respectively. Moreover, the results for the Potency in test [2], in test [4] and in test [5] were 3.98 µM (active), > 46 µM and > 9.22 µM, respectively. The Potency entry in test [6] and in test [7] was “inactive” in each case.

`CSC(N)=NCCC[C@@H](N)C(=O)O`: the activity change, negative = inhibition in test [1] was 19.2% [at 38 µM]; in test [3], 6.92% [at 38 µM]. In addition, the Potency entry in test [2], in test [6] and in test [7] was “inactive” each time. Moreover, the Potency in test [4] and in test [5] was > 46 µM each time.

`COc1cc2nc(N3CCN(C(=O)OCc4ccccc4)[C@H](C(=O)NC(C)(C)C)C3)nc(N)c2cc1OC`: the values for the activity change, negative = inhibition in test [1] and in test [3] were -7.79% [at 38 µM] and 3.46% [at 38 µM], respectively. Besides, the Potency entry in test [2], in test [6] and in test [7] was “inactive” in each case. The Potency in test [4] and in test [5] was > 46 µM in each case.

Consider `NC(N)=N/N=C(/c1ccccc1)c1ccc(O)cc1O`, for which the activity change, negative = inhibition in test [1] was -6.42%; in test [3], 5.67%. Moreover, the Potency in test [2] is 3.16 µM (active); in test [4] it was > 46 µM; in test [5], > 9.22 µM. In addition, the Potency result in test [6] and in test [7] was “inactive” throughout.

`CCNc1ncc2nc(-c3ccccc3)c(=O)n(C3CC3)c2n1`: the activity change, negative = inhibition in test [1] is -3.39%; in test [3], 23.2%. In addition, the Potency is 2.51 µM (active) in test [2], > 9.22 µM in test [4] and > 46 µM in test [5]. Also, the Potency entry in test [6] is “inactive”.

As for `Nc1c2c(nc3ccccc13)CCC[C@H]2O`, the figures for the activity change, negative = inhibition in test [1] and in test [3] were 1.75% [at 38 µM] and 0.441% [at 38 µM], respectively. Further, the Potency is 10 µM (active) in test [2], > 46 µM in test [4] and > 46 µM in test [5]. For the same compound, the Potency result in test [6] was “inactive”.

For `C[N+]1(CCC[N+]2(C)C[C@H]3[C@H](C2)[C@H]2C=C[C@@H]3CC2)CCOCC1` (stereo partly drawn), the activity change, negative = inhibition in test [1] was 0.978%; in test [3] it was 1.42%. Besides, the Potency result in test [2], in test [6] and in test [7] was “inactive” in each case. Further, the Potency in test [4] was > 46 µM.
